According to PubChem BioAssay (EPA / NIEHS):
Active and inactive are the calls of the source. The calls were made as follows: active = hit-call score of the fitted dose curve at least 0.9, where 1 is the maximum; inactive = score below 0.9.

Target: Bile acid receptor (Homo sapiens) (UniProt Q96RI1)
Assay: ATG_IR1_CIS: Attagene CIS-FACTORIAL HepG2 Assay for human Nuclear Receptor Subfamily 1 Group H Member 4 (NR1H4), IR1 submotif (AID 2282946)
Details: IR1 reporter transcription, actives raise or lower the signal
Experimental: ATG_CIS is a cell-based, multiplexed-readout assay that uses HepG2, a human liver cell line, with measurements taken at 24 hours after chemical dosing in a 24-well plate.ATG_IR1_CIS is one of 52 assay component(s) measured or calculated from the ATG_CIS assay. It is designed to make measurements of mRNA induction, a form of inducible reporter, as detected with fluorescence intensity signals by Reverse transcription polymerase chain reaction (RT-PCR) and Capillary electrophoresis technology.Data from the assay component ATG_IR1_CIS was analyzed into 1 assay endpoint. This assay endpoint, ATG_IR1_CIS, was analyzed with bidirectional fitting relative to DMSO as the negative control and baseline of activity. Using a type of inducible reporter, measures of mRNA for gain or loss-of-signal activity can be used to understand the reporter gene at the transcription factor-level as they relate to the gene NR1H4. Furthermore, this assay endpoint can be referred to as a primary readout, because this assay has produced multiple assay endpoints where this one serves a reporter gene function. To generalize the intended target to other relatable targets, this assay endpoint is annotated to the nuclear receptor intended target family, where the subfamily is non-steroidal.
Human liver HepG2 cells are transiently transfected with multiple reporter transcription units (MRTUs) in 6-well plates using FuGene 6 reagent (Roche; 3 ml FuGene/1 mg DNA). The MRTU constructs are regulated by a cis-regulating element (promoter). […] A major difference between the CIS and TRANS system is that in CIS activities of endogenous TFs are measured, whereas the TRANS assay evaluates changes in activities of exogenous, chimeric NR-Gal4 proteins. […] At the end of 24 hour incubation, total RNA was isolated using TriZol reagent (Invitrogen). The isolated RNA is then reverse-transcribed using oligo(dT) primer and Mo-MLV reverse transcriptase (Invitrogen) with DNAse I (Ambion) treatment for 30 min. The one-tenth of the produced cDNA was amplified by PCR using Taq DNA polymerase (Invitrogen) and two reporter sequence-specific primers. The PCR products were fluorescently labeled by primer extension with 6-arboxyfluorescein (6-FAM) 5'-labeled reporter sequence-specific primer (2 min at 95 C, 20 s at 68 C and 10 min at 72 C) and these products were digested with 5U of HpaI (New England Biolabs) for 2h at 37 C. The fragments were purified using Qiaquick PCR columns (Qiagen), analyzed on an ABI 3130xL genetic analyzer (Applied Biosystems) with peak positions identified by using a set of X-rhodamine (ROX)-labeled MapMarker1000 molecular weight standards (BioVentures). The raw capillary electrophoresis data was processed using Attagraph software (Attagene).

Chain of Bile acid receptor (Homo sapiens) (Q96RI1 whole entry, looked up): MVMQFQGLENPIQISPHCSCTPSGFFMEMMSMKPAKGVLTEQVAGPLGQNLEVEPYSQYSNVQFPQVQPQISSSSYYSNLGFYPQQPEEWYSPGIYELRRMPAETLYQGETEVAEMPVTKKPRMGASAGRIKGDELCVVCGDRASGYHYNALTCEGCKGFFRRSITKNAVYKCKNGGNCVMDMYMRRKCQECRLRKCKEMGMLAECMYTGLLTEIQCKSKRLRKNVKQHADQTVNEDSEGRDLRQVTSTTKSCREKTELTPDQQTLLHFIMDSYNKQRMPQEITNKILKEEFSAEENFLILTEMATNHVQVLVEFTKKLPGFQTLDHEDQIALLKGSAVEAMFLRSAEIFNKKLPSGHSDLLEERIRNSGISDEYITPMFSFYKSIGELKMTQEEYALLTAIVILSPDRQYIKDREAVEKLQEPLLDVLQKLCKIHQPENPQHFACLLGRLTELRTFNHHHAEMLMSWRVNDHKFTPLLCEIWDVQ

SMILES	outcome	AC50
CCOCC(C)O (stereo not given)	inactive	
C1=COCCC1	inactive	
CCCCCC(=O)O[C@]1(C(C)=O)CC[C@H]2[C@@H]3CCC4=CC(=O)CC[C@]4(C)[C@H]3CC[C@@]21C	inactive	
CC(C)(C)c1cc(CCC(=O)OCCSCCOC(=O)CCc2cc(C(C)(C)C)c(O)c(C(C)(C)C)c2)cc(C(C)(C)C)c1O	inactive	
COc1ccc(N)c(C)c1	inactive	
[Cl][Dy]([Cl])[Cl]	inactive	
O=C1OCc2ccccc21	inactive	
CC(=O)c1ccc2ccccc2c1	inactive	
COc1ccccc1O	inactive	
CC(C)CCOC(=O)CC(C)C	inactive	
NC(=O)c1c(Cl)cccc1Cl	inactive	
OC[C@H]1O[C@@H](O[C@H]2[C@H](O)[C@@H](O)[C@H](O)O[C@@H]2CO)[C@H](O)[C@@H](O)[C@H]1O	inactive	
CCOc1ccc(NC(C)=O)cc1	inactive	
CCC(=O)OCC=Cc1ccccc1	inactive	
O=C1OC2(c3ccc(O)cc3Oc3cc(O)ccc32)c2ccccc21	inactive	
CCCc1ccc(O)cc1	inactive	
CCCCCCCCSCc1cc(C)c(O)c(CSCCCCCCCC)c1	inactive	
C=C/C(C)=C/C/C=C(\C)CCC=C(C)C	inactive	
NC(N)=S	inactive	
CC12CCC(C1)C(C)(C)C2O (stereo not given)	inactive	

SMILES	outcome	AC50
CC1=CC[C@@H](C(C)(C)O)CC1	inactive	
CCCCC/C=C\C=C\C(=O)OCC		79.6 µM (active)
CC(=O)C1C(=O)C=C(C)OC1=O (stereo not given)	inactive	
C=C1CC/C=C(\C)CC[C@@H]2[C@@H]1CC2(C)C		81.9 µM (active)
C=CCOCC(O)CO (stereo not given)	inactive	
CCCCOCCOC(=O)c1ccccc1C(=O)OCCOCCCC	inactive	
CCCCOCC(C)OCC(C)O (stereo not given)	inactive	
CC(=O)C1=C(C)[C@@H]2C[C@@]3(C1)[C@H](C)CC[C@H]3C2(C)C	inactive	
C=C1CC[C@H]2O[C@]2(C)CC[C@@H]2[C@@H]1CC2(C)C	inactive	
CN(C)CCC=C1c2ccccc2CCc2ccccc21	inactive	
CCn1cc(C(=O)O)c(=O)c2ccc(C)nc21	inactive	
Brc1cc(Br)cc(Br)c1	inactive	
O=S(=O)(O)c1cc(S(=O)(=O)O)c2c(N=Nc3ccccc3)c(O)ccc2c1	inactive	
CCC=C(C)C=O	inactive	
CCC(=O)OC(C)(C)C1CC=C(C)CC1 (stereo not given)	inactive	
CC=CC(=O)C1=C(C)C=CCC1(C)C	inactive	
CCO[Si](CCC#N)(OCC)OCC	inactive	
CCC(=O)OC/C=C(\C)CCC=C(C)C	inactive	
CC1=CC(C)C(C=O)C(C)C1 (stereo not given) (tested in a mixture with another compound)	inactive	
O=c1cc[nH]cc1	inactive	
